Results reported in PubChem BioAssay (NCATS).
Records with an inconclusive call do not appear. Activity calls are given as the source filed them. Unless noted, calls come from the whole dose curve; as a rule, active = well fitted curve in either direction with a large enough effect (not every such curve was filed as active); inconclusive = small, poorly fitted or top-dose-only effect, or another doubt; inactive = flat fitted curve, though single readings scatter.

Columns and labels:
[1] = molecular target: Lysosomal acid glucosylceramidase (Homo sapiens) (UniProt P04062); test: Glucocerebrosidase-p2 (AID 348; in the data active = potency below about 10 µM; note: potency is the fitted concentration of half-maximal effect); settings: purified GBA, blue fluorogenic substrate, 40 min
Lysosomal acid glucosylceramidase (Homo sapiens), sequence (P04062 whole entry, looked up): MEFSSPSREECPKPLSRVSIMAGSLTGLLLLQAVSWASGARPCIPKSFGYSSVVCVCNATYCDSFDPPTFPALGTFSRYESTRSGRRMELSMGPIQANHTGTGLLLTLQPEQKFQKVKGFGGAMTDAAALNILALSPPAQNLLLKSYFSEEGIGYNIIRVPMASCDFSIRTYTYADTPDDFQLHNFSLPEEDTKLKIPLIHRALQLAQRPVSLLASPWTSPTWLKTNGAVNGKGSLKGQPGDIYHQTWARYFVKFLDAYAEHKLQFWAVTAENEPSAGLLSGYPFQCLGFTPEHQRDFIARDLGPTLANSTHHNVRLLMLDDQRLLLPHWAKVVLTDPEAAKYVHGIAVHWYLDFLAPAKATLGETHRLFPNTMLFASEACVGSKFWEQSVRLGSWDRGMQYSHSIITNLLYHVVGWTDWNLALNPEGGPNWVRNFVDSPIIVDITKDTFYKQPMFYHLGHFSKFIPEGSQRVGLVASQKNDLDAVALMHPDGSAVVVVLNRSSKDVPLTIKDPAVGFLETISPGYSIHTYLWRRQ
Procedure, shortened: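 Compounds titrated from 0.6 nM upwards against 0.2 nM enzyme in pH 5.9 citric acid/KH2PO4, taurocholate, tween-20; blue fluorogenic substrate 80 uM, 40 min room temperature, stopped and read Ex 365/Em 440 for AC50.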

[2] = AP1 Signaling Pathway (AID 357); settings: ME-180 AP-1-bla reporter, EGF-induced, beta-lactamase ratio, 5 h; at 7.69 µM (top of the series) unless noted;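 note: ME-180 reporter cells stimulated with EGF at its EC50 level; % is set by controls: 0 for no effect and ±100 for the full control effect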
Procedure, shortened: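 In this screen, ME-180 cells in Opti-MEM with 0.5% dialyzed FBS received EC50 EGF and compound titrations for 5 h. AP-1 reporter beta-lactamase was detected via CCF4 ratio, giving AC50 for positive and negative modulators.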

[3] = molecular target: Cytochrome P450 1A2 (Homo sapiens) (UniProt P05177); test: p450-cyp1a2 (AID 410; calls by dose curve; note: potency is the fitted concentration of half-maximal effect;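 for activity change, negative = inhibition: -100% = full effect of reference inhibitor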); settings: recombinant CYP1A2, luciferin-ME demethylation, luminescence; series mostly up to 11.4 µM
Cytochrome P450 1A2 (Homo sapiens), sequence (P05177 whole entry, looked up): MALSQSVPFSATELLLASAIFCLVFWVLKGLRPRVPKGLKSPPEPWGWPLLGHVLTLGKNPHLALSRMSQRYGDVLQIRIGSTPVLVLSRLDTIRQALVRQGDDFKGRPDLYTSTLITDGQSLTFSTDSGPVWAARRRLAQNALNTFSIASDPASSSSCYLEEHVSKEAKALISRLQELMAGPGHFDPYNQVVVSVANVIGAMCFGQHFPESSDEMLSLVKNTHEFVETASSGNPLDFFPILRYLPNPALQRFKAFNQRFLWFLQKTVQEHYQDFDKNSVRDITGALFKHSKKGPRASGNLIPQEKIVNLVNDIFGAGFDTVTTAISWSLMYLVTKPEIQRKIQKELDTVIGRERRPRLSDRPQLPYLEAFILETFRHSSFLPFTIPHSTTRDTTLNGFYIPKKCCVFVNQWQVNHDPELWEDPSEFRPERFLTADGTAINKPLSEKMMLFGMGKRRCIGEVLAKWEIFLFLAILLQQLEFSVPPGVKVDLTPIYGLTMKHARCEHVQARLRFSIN
Procedure, shortened: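 Inhibition was calculated relative to 57 uM furafylline (full inhibition). The reaction used human CYP1A2 at 20nM with Luciferin-ME at its Km, 100uM, driven by an NADPH-regenerating system for 60 min at room temperature.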

[4] = NFAT Signaling Pathway (AID 444); settings: Jurkat NFAT-bla M1, carbachol, beta-lactamase ratio, 5 h; at 7.69 µM (top of the series) unless noted;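 note: carbachol stimulus at about its EC50 of 1 µM final; % is set by controls: 0 for no effect and ±100 for the full control effect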
Procedure, shortened: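 Read-out: CCF4 FRET ratio (460 nm/530 nm) after 1 h RT dye loading, used for %activity and AC50 from titration series. Cells: Jurkat NFAT-β-lactamase/M1 line, treated with compound plus 1 uM carbachol for 5 h, 37 °C.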

[5] = Stat Signaling Pathway (AID 446); settings: ME-180 SIE beta-lactamase reporter, IL-6 stimulated, 5 h; at 7.69 µM (top of the series) unless noted;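 note: ME-180 cervical cancer cells given 40 pM IL-6 alongside compound; SIE-controlled beta-lactamase reporter measured as 460/530 nm FRET emission ratio; % is set by controls: 0 for no effect and ±100 for the full control effect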
Procedure, shortened: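 ME-180 SIE-bla cells; overnight plating; cpd + IL-6 40 pM, 5 h, 37 C; LiveBLAzer 2.5 h RT; 460/530 nm emission ratio. Normalized to 300 pM IL-6 and 125 nM JAK inhibitor controls.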

[6] = molecular target: Glucocorticoid receptor (Homo sapiens) (UniProt P04150); test: GR-GFP Redistribution (AID 450;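 active = compounds whose dose series gives a full or clear partial fitted curve of increased nuclear translocation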; note: potency is the fitted concentration of half-maximal effect); settings: U2OS GR-GFP nuclear translocation, laser cytometry, 2 h
Glucocorticoid receptor (Homo sapiens), sequence (P04150 whole entry, looked up, the tested form may be a part): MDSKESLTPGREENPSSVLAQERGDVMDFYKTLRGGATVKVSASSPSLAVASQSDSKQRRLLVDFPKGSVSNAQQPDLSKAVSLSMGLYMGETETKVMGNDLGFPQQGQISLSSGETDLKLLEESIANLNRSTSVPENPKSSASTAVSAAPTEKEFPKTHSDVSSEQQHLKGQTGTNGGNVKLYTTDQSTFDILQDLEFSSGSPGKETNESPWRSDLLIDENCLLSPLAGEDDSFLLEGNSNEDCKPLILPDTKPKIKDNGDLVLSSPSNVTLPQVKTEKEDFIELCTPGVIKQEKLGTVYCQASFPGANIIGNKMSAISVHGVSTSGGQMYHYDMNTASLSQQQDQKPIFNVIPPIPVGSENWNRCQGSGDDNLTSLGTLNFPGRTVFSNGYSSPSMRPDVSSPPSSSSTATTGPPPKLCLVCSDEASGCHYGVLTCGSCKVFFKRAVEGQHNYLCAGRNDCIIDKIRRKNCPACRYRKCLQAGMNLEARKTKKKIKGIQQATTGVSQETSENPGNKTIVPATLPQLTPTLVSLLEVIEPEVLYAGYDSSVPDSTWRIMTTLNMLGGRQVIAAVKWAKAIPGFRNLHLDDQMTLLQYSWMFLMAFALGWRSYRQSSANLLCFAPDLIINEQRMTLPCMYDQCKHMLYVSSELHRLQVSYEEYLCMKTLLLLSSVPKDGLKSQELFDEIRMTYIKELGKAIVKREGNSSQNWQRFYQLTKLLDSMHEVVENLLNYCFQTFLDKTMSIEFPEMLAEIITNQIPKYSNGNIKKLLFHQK

[7] = molecular target: Glucocorticoid receptor (Homo sapiens) (UniProt P04150); test: GR-EFC Redistribution (AID 451; calls by dose curve; note: potency is the fitted concentration of half-maximal effect); settings: CHO-K1 GR-EFC translocation, beta-gal luminescence, 2 h
Procedure, shortened: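 Translocation of GR-ED fusion to nuclear EA restores b-gal, read by luminescence after 1 h room-temperature detection. Engineered CHO-K1 biosensor cells, 1,000/well, exposed 2 h at 37 C to titrations up to 46 uM final.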

[8] = molecular target: Mitogen-activated protein kinase 10 (Mus musculus) (UniProt Q61831); test: JNK3 AlphaScreen Assay (AID 530); settings: JNK3 lysate, c-Jun phosphorylation; series mostly up to 11.4 µM;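 note: kinase came from lysate of stimulated human HepG2 cells; signal reports phosphorylation of biotinylated GST-cJun 1-79 at Ser73 with 10 µM ATP; % is set by controls: 0 for no effect and ±100 for the full control effect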
Procedure, shortened: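 Room-temperature AlphaScreen kinase assay; pre-activated HepG2 lysate as JNK3 source, biotin-GST-cJun(1-79) substrate, 10 uM ATP, compound 15 min preincubation.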

[9] = molecular target: 3',5'-cyclic-AMP phosphodiesterase 4B (Homo sapiens) (UniProt Q07343); test: qHTS Assay for Inhibitors of PDE-IV (AID 607; active = well fitted activation curve with a large enough effect in the main read-out, with a control signal flat, not every such curve was filed as active; note: % of control where 0% means no effect); settings: HEK293 ACTOne CNG channel cells, membrane potential fluorescence; series mostly up to 22.9 µM
3',5'-cyclic-AMP phosphodiesterase 4B (Homo sapiens), sequence (Q07343 whole entry, looked up): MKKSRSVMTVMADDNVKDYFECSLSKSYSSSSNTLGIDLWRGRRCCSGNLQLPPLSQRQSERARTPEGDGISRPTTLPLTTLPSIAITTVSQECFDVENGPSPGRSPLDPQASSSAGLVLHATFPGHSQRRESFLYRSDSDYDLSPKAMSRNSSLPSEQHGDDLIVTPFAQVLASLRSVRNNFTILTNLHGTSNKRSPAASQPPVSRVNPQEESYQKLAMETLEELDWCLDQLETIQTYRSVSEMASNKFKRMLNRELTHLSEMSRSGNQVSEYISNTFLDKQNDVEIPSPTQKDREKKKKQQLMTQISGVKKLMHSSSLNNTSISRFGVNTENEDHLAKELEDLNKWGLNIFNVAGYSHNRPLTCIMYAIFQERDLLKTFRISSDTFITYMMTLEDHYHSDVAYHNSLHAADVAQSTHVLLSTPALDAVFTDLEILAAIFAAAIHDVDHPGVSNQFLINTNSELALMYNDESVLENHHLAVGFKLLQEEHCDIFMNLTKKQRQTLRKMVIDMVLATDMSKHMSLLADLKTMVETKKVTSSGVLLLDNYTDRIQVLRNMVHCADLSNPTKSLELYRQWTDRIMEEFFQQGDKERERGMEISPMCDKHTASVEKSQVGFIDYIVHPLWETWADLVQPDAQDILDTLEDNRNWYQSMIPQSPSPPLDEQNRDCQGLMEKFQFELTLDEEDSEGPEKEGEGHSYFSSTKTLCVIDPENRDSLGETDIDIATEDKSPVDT
Procedure, shortened: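 ACTOne HEK293 cells carry a modified cAMP-gated CNG channel and express endogenous PDE4; plated 1000 cells/well, compounds up to 22.9 uM final. Membrane-potential dye fluorescence (ex 535/em 590) was read; parental cells received 10 uM forskolin + 100 uM RO 20-1724.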

[10] = qHTS Assay for Identification of Small Molecule Agonists for Hypoxia Response Element Signaling Pathway (AID 914; active = well fitted activation curve with a large enough effect in the signal ratio, with a control signal flat, not every such curve was filed as active; the % refers to the signal ratio; note: % of control where 0% means no effect); settings: ME-180 (cervical carcinoma) HRE-bla reporter, beta-lactamase ratio, CoCl2, 17 h; activation: active compounds read high
Procedure, shortened: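 Read-out: CCF4 FRET ratio of 460nm to 530nm emission (excitation 405nm) after 2.5 hours at room temperature, taken from HRE-bla ME-180 cells that had been exposed to compound and EC50 CoCl2 for 17 hours.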

[11] = molecular target: Cytochrome P450 2D6 (Homo sapiens) (UniProt P10635); test: qHTS Assay for Inhibitors and Substrates of Cytochrome P450 2D6 (AID 891; active = well fitted curve in the direction sought with a large enough effect; an effect the other way counts as inactive or inconclusive; note: nearly all actives have a fitted effect of over 60% in size; note: potency is the fitted concentration of half-maximal effect); settings: recombinant CYP2D6, luciferin-ME EGE luminescence; series mostly up to 11.4 µM
Cytochrome P450 2D6 (Homo sapiens), sequence (P10635 whole entry, looked up): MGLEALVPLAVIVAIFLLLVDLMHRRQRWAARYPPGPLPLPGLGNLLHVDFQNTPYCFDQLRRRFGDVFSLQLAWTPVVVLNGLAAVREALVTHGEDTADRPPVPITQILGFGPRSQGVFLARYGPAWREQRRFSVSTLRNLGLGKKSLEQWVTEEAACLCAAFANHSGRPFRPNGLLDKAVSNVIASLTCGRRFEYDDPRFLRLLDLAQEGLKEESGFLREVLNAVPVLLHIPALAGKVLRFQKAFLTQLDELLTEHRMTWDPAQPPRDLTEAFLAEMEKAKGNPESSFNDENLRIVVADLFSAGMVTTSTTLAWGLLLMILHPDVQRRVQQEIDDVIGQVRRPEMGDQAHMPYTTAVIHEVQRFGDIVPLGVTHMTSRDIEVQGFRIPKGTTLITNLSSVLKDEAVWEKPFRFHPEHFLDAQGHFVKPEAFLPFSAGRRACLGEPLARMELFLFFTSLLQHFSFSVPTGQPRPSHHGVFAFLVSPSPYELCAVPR
Procedure, shortened: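 Human CYP2D6 (5 nM) with 30 uM Luciferin-ME EGE (at Km) in 100 mM KPO4, compound preincubated 10 min, then NADPH regeneration system for 60 min at room temperature. Luciferin read by luminescence; normalized to 1.43 uM quinidine.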

[12] = molecular target: Cytochrome P450 3A4 (Homo sapiens) (UniProt P08684); test: qHTS Assay for Activators of Cytochrome P450 3A4 (AID 885; active = well fitted curve in the direction sought with a large enough effect; an effect the other way counts as inactive or inconclusive; note: nearly all actives have a fitted effect of over 65% in size); settings: recombinant CYP3A4, Luciferin-PPXE luminescence, 60 min; series mostly up to 11.4 µM
Cytochrome P450 3A4 (Homo sapiens), sequence (P08684 whole entry, looked up): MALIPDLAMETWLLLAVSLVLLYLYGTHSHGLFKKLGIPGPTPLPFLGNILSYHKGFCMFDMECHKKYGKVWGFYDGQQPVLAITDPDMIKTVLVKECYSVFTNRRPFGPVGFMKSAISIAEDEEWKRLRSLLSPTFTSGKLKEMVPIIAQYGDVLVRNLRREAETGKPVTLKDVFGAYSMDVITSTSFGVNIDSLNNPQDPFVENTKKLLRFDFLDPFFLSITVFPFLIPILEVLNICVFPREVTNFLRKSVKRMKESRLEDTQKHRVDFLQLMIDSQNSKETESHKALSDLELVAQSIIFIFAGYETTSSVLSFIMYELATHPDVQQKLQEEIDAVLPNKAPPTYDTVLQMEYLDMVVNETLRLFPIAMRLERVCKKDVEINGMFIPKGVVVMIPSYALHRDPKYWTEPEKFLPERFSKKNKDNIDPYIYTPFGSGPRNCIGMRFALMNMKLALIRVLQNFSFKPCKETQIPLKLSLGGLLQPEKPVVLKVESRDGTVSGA
Procedure, shortened: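 20nM CYP3A4 + 25uM Luciferin-PPXE (=KM), 200mM KPO4; cpd 10 min RT; NADPH regen, 60 min RT; stop w/ detection buffer, 20 min; luminescence. Normalized to 57 uM ketoconazole.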

[13] = molecular target: Cytochrome P450 2C19 (Homo sapiens) (UniProt P33261); test: qHTS Assay for Inhibitors and Substrates of Cytochrome P450 2C19 (AID 899; active = well fitted curve in the direction sought with a large enough effect; an effect the other way counts as inactive or inconclusive; note: potency is the fitted concentration of half-maximal effect; nearly all actives have a fitted effect of over 60% in size); settings: recombinant CYP2C19, luciferin-H EGE luminescence; series mostly up to 11.4 µM
Cytochrome P450 2C19 (Homo sapiens), sequence (P33261 whole entry, looked up): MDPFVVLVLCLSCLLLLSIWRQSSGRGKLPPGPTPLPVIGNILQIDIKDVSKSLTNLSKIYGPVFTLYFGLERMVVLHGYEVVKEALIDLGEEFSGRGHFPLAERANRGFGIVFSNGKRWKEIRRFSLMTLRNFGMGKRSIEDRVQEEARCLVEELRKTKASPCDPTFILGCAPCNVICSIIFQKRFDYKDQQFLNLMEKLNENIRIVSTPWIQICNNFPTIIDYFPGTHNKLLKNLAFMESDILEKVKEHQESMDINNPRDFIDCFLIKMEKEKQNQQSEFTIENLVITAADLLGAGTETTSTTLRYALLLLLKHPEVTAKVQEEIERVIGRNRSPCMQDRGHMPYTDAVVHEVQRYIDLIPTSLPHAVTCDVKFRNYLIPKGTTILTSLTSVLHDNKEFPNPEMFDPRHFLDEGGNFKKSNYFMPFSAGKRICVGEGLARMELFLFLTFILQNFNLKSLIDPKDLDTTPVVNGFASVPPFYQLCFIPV
Procedure, shortened: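 5nM enzyme + 10uM Luciferin-H EGE (=KM), 50mM KPO4; cpd pin-transferred, 10 min 37C; NADPH regen, 60 min 37C; stopped w/ luciferin detection reagent, 20 min; luminescence. Normalized to 57uM ketoconazole (AC100).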

[14] = molecular target: Cytochrome P450 2C9 (Homo sapiens) (UniProt P11712); test: qHTS Assay for Inhibitors and Substrates of Cytochrome P450 2C9 (AID 883; active = well fitted curve in the direction sought with a large enough effect; an effect the other way counts as inactive or inconclusive; note: potency is the fitted concentration of half-maximal effect; nearly all actives have a fitted effect of over 60% in size); settings: recombinant CYP2C9, luciferin-H luminescence, 60 min; series mostly up to 11.4 µM
Cytochrome P450 2C9 (Homo sapiens), sequence (P11712 whole entry, looked up): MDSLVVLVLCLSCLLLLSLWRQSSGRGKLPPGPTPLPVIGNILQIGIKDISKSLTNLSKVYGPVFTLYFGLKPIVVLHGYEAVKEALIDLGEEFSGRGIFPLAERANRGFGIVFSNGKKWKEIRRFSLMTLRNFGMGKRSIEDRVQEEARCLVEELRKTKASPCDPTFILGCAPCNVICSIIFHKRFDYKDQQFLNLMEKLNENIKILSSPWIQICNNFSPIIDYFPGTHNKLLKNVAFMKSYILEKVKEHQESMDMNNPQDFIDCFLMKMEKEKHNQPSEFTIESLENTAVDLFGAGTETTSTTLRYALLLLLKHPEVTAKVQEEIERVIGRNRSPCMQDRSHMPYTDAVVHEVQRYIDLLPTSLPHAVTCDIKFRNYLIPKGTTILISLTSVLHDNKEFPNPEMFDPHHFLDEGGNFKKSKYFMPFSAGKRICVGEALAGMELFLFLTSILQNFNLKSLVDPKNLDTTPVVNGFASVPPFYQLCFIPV
Procedure, shortened: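 Inhibition of CYP2C9 is scored as loss of luminescence, with 57uM sulphaphenazole defining 100% inhibition. Substrate Luciferin-H is used at 100uM, equal to its KM; enzyme at 10nM in 25mM KPO4, 60 min at 37C with NADPH regeneration.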

[15] = molecular target: Cytochrome P450 3A4 (Homo sapiens) (UniProt P08684); test: qHTS Assay for Inhibitors and Substrates of Cytochrome P450 3A4 (AID 884; active = well fitted curve in the direction sought with a large enough effect; an effect the other way counts as inactive or inconclusive; note: potency is the fitted concentration of half-maximal effect; nearly all actives have a fitted effect of over 50% in size); settings: recombinant CYP3A4, Luciferin-PPXE luminescence; series mostly up to 57.1 µM
Procedure, shortened: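 20 nM human CYP3A4 with 25 uM Luciferin-PPXE (at KM) in 200 mM KPO4, preincubated 10 min with compound; NADPH regeneration started a 60 min RT reaction. Luciferin detected by luminescence, normalized to 57 uM ketoconazole as full inhibition.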

O[C@@H](COc1cccc2ccccc12)CN1CCOCC1
inactive: Potency [1] > 11.4 µM | activity change, negative = inhibition [2] 3.83% | activity change, negative = inhibition [4] 4.33% | activity, negative = inhibition [5] 3.7% | Potency [6] > 46 µM | Potency [7] > 9.22 µM | Potency [8] | Potency [9] | activation [10] 3.28%
active: Potency [3] 3.98 µM

N[C@@H](Cc1c[nH]c2ccc([N+](=O)[O-])cc12)C(=O)O
inactive: Potency [1] > 11.4 µM | activity change, negative = inhibition [2] -1.05% | Potency [3] | activity change, negative = inhibition [4] -4.18% | activity, negative = inhibition [5] 3.4% | Potency [6] > 46 µM | Potency [7] > 9.22 µM | Potency [8] | Potency [9] | activation [10] -2.55%

CCCCn1cnc2c(c(CC#N)nn2-c2ccccc2)c1=N
active: Potency [3] 1 µM | Potency [11] 0.398 µM
inactive: Potency [1] > 11.4 µM | activity change, negative = inhibition [2] -12% | activity change, negative = inhibition [4] -1.01% | activity, negative = inhibition [5] -0.662% | Potency [6] > 46 µM | Potency [7] > 9.22 µM | Potency [8] | activation [10] 16.2%

COc1ccc(-n2c(=O)c(C)nc3cnc(Oc4cccc(Cl)c4)nc32)cc1
inactive: Potency [1] > 11.4 µM | activity change, negative = inhibition [2] -20.7% | activity change, negative = inhibition [4] -1.69% | activity, negative = inhibition [5] -10.9% | Potency [6] > 9.22 µM | Potency [7] > 46 µM | Potency [8] | Potency [12]
active: Potency [3] 7.94 µM

C[C@@]1(C(=O)O)CCC[C@@H]1C(=O)O
inactive: Potency [1] > 11.4 µM | activity change, negative = inhibition [2] 8.46% | activity change, negative = inhibition [3] -9.8% [at 2.29 µM] | activity change, negative = inhibition [4] 5.02% | activity, negative = inhibition [5] 2.41% | Potency [6] > 46 µM | Potency [7] > 9.22 µM | Potency [8] | Potency [9] | activation [10] 4.07%

COc1ccc(CNc2ncnc3ccc(-c4ccccc4C#N)cc23)c(OC)c1
inactive: Potency [1] > 11.4 µM | activity change, negative = inhibition [2] 13.2% | activity change, negative = inhibition [4] 8.27% | activity, negative = inhibition [5] -15% | Potency [6] > 46 µM | Potency [7] > 46 µM | Potency [8] | Potency [12]
active: Potency [3] 6.31 µM

C(/C=C\c1ccccc1)=Nc1ccc2c(c1)Cc1ccccc1-2
inactive: Potency [1] > 11.4 µM | activity change, negative = inhibition [2] -2.87% | activity change, negative = inhibition [4] -3.9% | activity, negative = inhibition [5] 7.01% | Potency [6] > 46 µM | Potency [7] > 9.22 µM | Potency [8] | Potency [12]
active: Potency [3] 0.398 µM | Potency [13] 3.98 µM

COc1ccccc1CCn1c(=O)c(-c2ccccc2)nc2cncnc21
inactive: Potency [1] > 11.4 µM | activity change, negative = inhibition [2] -5.11% | activity change, negative = inhibition [4] -9.96% | activity, negative = inhibition [5] -0.776% | Potency [6] > 9.22 µM | Potency [7] > 46 µM | Potency [8] | Potency [12]
active: Potency [3] 1 µM | Potency [14] 5.01 µM | Potency [15] 3.98 µM | Potency [13] 0.631 µM

O=C(O)C1(C(=O)O)CCN(S(=O)(=O)c2ccccc2)CC1
inactive: Potency [1] > 11.4 µM | activity change, negative = inhibition [2] -0.169% | activity change, negative = inhibition [3] 14% [at 2.29 µM] | activity change, negative = inhibition [4] 5.93% | activity, negative = inhibition [5] 11.9% | Potency [6] > 46 µM | Potency [7] > 9.22 µM | Potency [8] | Potency [11]
